These results are taken from article PMC8384837, “Expanding the binding specificity for RNA recognition by a PUF domain”.

Assay in all cases: yeast three-hybrid, YBZ-1, SC-Leu-His + 0.5 mM 3-AT, 4 days
What all share (conditions): tags: N-Gal4 AD-HA kept; label: inside an RPR1-promoter hybrid RNA with tandem MS2 sites; ssRNA

One test concerns the target PUM1 PUF domain R3-RSD (Homo sapiens, UniProt Q14671 828-1176, C935R;R936S;Q939D). In short, it runs like this:
(§1)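 Each repeat of the Pumilio-1 PUF domain was randomized at its three base-contacting residues, and these libraries were co-expressed from a centromeric plasmid with matching RNA elements in strain YBZ-1. After four days on SC-Leu (input) or SC-Leu-His + 0.5 mM 3-AT (selection), the repeat regions were PCR-amplified and Illumina-sequenced. The interaction score compares variant frequency between input and selection as a log change, computed in log2 with a pseudocount of 1 for absent variants.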

For another test, the target named is PUM1 PUF domain R5-RFN (Homo sapiens, UniProt Q14671 828-1176, C1007R;R1008F;Q1011N). In short, it runs like this: as §1
The target in the next test is PUM1 PUF domain R5-GWY (Homo sapiens, UniProt Q14671 828-1176, C1007G;R1008W;Q1011Y). In short, it runs like this: as §1
The target in the next test is PUM1 PUF domain R4-EHT (Homo sapiens, UniProt Q14671 828-1176, N971E;Q975T). In short, it runs like this:
as §1

The target of a further test is PUM1 PUF domain R8-HHP (Homo sapiens, UniProt Q14671 828-1176, N1122H;Y1123H;Q1126P). In short, it runs like this: as §1
In another test the target is PUM1 PUF domain R8-WFR (Homo sapiens, UniProt Q14671 828-1176, N1122W;Y1123F;Q1126R). In short, it runs like this: as §1
The target of a further test is PUM1 PUF domain R3-TWD (Homo sapiens, UniProt Q14671 828-1176, C935T;R936W;Q939D). In short, it runs like this:
as §1

For another test, the target named is PUM1 PUF domain R3-WWS (Homo sapiens, UniProt Q14671 828-1176, C935W;R936W;Q939S). In short, it runs like this: as §1
Another test addresses PUM1 PUF domain R7-KGV (Homo sapiens, UniProt Q14671 828-1176, S1079K;N1080G;E1083V). In short, it runs like this: as §1
For the next test, the target named is PUM1 PUF domain R1-NYV (Homo sapiens, UniProt Q14671 828-1176, S863N;R864Y;Q867V). In short, it runs like this: as §1
Sequence of PUM1 PUF domain R1-NYV (Q14671 828-1176 S863N/R864Y/Q867V): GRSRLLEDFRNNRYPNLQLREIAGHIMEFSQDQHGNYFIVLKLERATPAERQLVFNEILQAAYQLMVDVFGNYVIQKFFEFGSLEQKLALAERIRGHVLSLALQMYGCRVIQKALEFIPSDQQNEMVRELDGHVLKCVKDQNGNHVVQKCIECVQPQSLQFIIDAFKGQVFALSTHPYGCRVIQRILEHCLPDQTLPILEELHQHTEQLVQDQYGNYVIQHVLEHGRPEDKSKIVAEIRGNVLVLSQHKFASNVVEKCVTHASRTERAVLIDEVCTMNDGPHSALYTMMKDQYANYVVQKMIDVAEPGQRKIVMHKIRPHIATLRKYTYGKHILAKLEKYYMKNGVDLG

Sequence of PUM1 PUF domain R8-WFR (Q14671 828-1176 N1122W/Y1123F/Q1126R): as the sequence (Q14671 828-1176 S863N/R864Y/Q867V) above, with N36S, Y37R, V40Q, N295W, Y296F, Q299R counted along it
Sequence of PUM1 PUF domain R3-WWS (Q14671 828-1176 C935W/R936W/Q939S): as the sequence (Q14671 828-1176 S863N/R864Y/Q867V) above, with N36S, Y37R, V40Q, C108W, R109W, Q112S counted along it
Sequence of PUM1 PUF domain R5-RFN (Q14671 828-1176 C1007R/R1008F/Q1011N): as the sequence (Q14671 828-1176 S863N/R864Y/Q867V) above, with N36S, Y37R, V40Q, C180R, R181F, Q184N counted along it
Sequence of PUM1 PUF domain R8-HHP (Q14671 828-1176 N1122H/Y1123H/Q1126P): as the sequence (Q14671 828-1176 S863N/R864Y/Q867V) above, with N36S, Y37R, V40Q, N295H, Y296H, Q299P counted along it
Sequence of PUM1 PUF domain R3-RSD (Q14671 828-1176 C935R/R936S/Q939D): as the sequence (Q14671 828-1176 S863N/R864Y/Q867V) above, with N36S, Y37R, V40Q, C108R, R109S, Q112D counted along it
Sequence of PUM1 PUF domain R7-KGV (Q14671 828-1176 S1079K/N1080G/E1083V): as the sequence (Q14671 828-1176 S863N/R864Y/Q867V) above, with N36S, Y37R, V40Q, S252K, N253G, E256V counted along it
Sequence of PUM1 PUF domain R3-TWD (Q14671 828-1176 C935T/R936W/Q939D): as the sequence (Q14671 828-1176 S863N/R864Y/Q867V) above, with N36S, Y37R, V40Q, C108T, R109W, Q112D counted along it
Sequence of PUM1 PUF domain R4-EHT (Q14671 828-1176 N971E/Q975T): as the sequence (Q14671 828-1176 S863N/R864Y/Q867V) above, with N36S, Y37R, V40Q, N144E, Q148T counted along it
Sequence of PUM1 PUF domain R5-GWY (Q14671 828-1176 C1007G/R1008W/Q1011Y): as the sequence (Q14671 828-1176 S863N/R864Y/Q867V) above, with N36S, Y37R, V40Q, C180G, R181W, Q184Y counted along it

Turning to “GGCUAGAACUAGUGGAUCCCCCGGCGCCCGGCGGCUCGAGCCCGGGUAAGUGUAAUUAGUCUGCAUGCCGCCGGGCGCCAUGCCUGCAGGUCGACUCUAGAAAACAUG”, the binding signal with PUM1 PUF domain R3-RSD is 3.6 log2 enrichment (interaction score).

As for “GGCUAGAACUAGUGGAUCCCCCGGCGCCCGGCGGCUCGAGCCCGGGUAAGUGUUAAUAGUCUGCAUGCCGCCGGGCGCCAUGCCUGCAGGUCGACUCUAGAAAACAUG”, the binding signal with PUM1 PUF domain R5-RFN is 3.08 log2 enrichment (interaction score).

Turning to “GGCUAGAACUAGUGGAUCCCCCGGCGCCCGGCGGCUCGAGCCCGGGUAAGUGUGAAUAGUCUGCAUGCCGCCGGGCGCCAUGCCUGCAGGUCGACUCUAGAAAACAUG”, the figures for the binding signal in the test with PUM1 PUF domain R5-RFN and with PUM1 PUF domain R5-GWY were 3.16 log2 enrichment (interaction score) and 2.71 log2 enrichment (interaction score), respectively.

Consider “GGCUAGAACUAGUGGAUCCCCCGGCGCCCGGCGGCUCGAGCCCGGGUAAGUGUAUAUAGUCUGCAUGCCGCCGGGCGCCAUGCCUGCAGGUCGACUCUAGAAAACAUG”, for which the binding signal with PUM1 PUF domain R4-EHT is 2.46 log2 enrichment (interaction score).

Turning to “GGCUAGAACUAGUGGAUCCCCCGGCGCCCGGCGGCUCGAGCCCGGGUAAGGGUAAAUAGUCUGCAUGCCGCCGGGCGCCAUGCCUGCAGGUCGACUCUAGAAAACAUG”, the binding signal with PUM1 PUF domain R8-HHP was 2.56 log2 enrichment (interaction score).

With “GGCUAGAACUAGUGGAUCCCCCGGCGCCCGGCGGCUCGAGCCCGGGUAAGCGUAAAUAGUCUGCAUGCCGCCGGGCGCCAUGCCUGCAGGUCGACUCUAGAAAACAUG”, in the test with PUM1 PUF domain R8-WFR, the binding signal was 4.73 log2 enrichment (interaction score).

Regarding “GGCUAGAACUAGUGGAUCCCCCGGCGCCCGGCGGCUCGAGCCCGGGUAAGUGUAAGUAGUCUGCAUGCCGCCGGGCGCCAUGCCUGCAGGUCGACUCUAGAAAACAUG”, the binding signal with PUM1 PUF domain R3-TWD was 2.42 log2 enrichment (interaction score); with PUM1 PUF domain R3-WWS it was 5.24 log2 enrichment (interaction score).

On to “GGCUAGAACUAGUGGAUCCCCCGGCGCCCGGCGGCUCGAGCCCGGGUAAGUUUAAAUAGUCUGCAUGCCGCCGGGCGCCAUGCCUGCAGGUCGACUCUAGAAAACAUG”, for which the binding signal with PUM1 PUF domain R7-KGV is 3.27 log2 enrichment (interaction score).

As for “GGCUAGAACUAGUGGAUCCCCCGGCGCCCGGCGGCUCGAGCCCGGGUAAGUGUAAAUUGUCUGCAUGCCGCCGGGCGCCAUGCCUGCAGGUCGACUCUAGAAAACAUG”, in the test with PUM1 PUF domain R1-NYV, the binding signal was 3.91 log2 enrichment (interaction score).

Take “GGCUAGAACUAGUGGAUCCCCCGGCGCCCGGCGGCUCGAGCCCGGGUAAGUGUAAAUAGUCUGCAUGCCGCCGGGCGCCAUGCCUGCAGGUCGACUCUAGAAAACAUG”: the values for the binding signal in the test with PUM1 PUF domain R3-WWS and with PUM1 PUF domain R8-WFR were 2.73 log2 enrichment (interaction score) and 4.29 log2 enrichment (interaction score), respectively.
